Molecules are shown by their SMILES. Out of some 330,000 compounds screened, about 670 (0.2%) were called active.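 Rule for the calls: active = activity change below a set negative limit, meaning inhibition stronger than a set level (cut at about -70% in these data); inconclusive = activity change between two set negative limits; inactive = the rest.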 The entries come from a sample that favours actives as a whole.

The text below walks through data of PubChem BioAssay AID504810 (National Center for Advancing Translational Sciences (NCATS), 2011).
% is set by controls: 0 for no effect and ±100 for the full control effect.

Sequence of Thyrotropin receptor (Homo sapiens) (P16473 whole entry, looked up): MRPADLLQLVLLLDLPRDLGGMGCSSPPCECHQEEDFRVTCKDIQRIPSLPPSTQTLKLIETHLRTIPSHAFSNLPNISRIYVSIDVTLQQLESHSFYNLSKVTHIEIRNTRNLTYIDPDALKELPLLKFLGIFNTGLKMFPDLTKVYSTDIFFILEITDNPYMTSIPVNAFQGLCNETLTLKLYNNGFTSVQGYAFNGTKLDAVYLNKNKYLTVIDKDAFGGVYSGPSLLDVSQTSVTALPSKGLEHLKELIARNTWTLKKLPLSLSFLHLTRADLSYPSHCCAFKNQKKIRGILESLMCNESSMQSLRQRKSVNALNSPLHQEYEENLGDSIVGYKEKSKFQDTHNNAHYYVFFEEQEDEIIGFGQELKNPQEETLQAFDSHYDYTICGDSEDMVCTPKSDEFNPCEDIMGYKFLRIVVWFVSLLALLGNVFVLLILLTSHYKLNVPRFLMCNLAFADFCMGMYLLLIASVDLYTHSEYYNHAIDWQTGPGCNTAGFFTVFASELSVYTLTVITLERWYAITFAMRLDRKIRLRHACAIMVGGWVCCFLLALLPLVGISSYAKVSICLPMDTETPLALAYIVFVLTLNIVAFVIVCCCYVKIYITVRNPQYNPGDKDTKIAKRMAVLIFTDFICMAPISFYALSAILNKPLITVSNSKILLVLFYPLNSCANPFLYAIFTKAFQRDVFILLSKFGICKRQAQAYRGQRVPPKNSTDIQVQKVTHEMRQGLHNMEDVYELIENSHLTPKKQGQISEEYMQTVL

The test addresses Thyrotropin receptor (Homo sapiens) (UniProt P16473). The experiment in a line: Antagonists of the Thyroid Stimulating Hormone Receptor: HTS campaign. Conditions: TSHR-expressing cells, TSH-stimulated cAMP HTRF, 2 h; at 11.5 µM; active compounds read low. In a few lines: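 Competitive HTRF cAMP read-out (cryptate anti-cAMP antibody, cAMP-d2; 30 min, room temperature) in freshly harvested TSHR cells. Compounds added before TSH at EC80 (4nM final), followed by 2 hours' incubation at 37 deg C.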
Take `Cc1nnc(NC(=O)CSc2nccn2-c2cccc(C)c2C)s1`: the activity change, negative = inhibition was -14.2% (inactive).

Turning to `Fc1ccc(-n2c(Cc3ccccc3)nnc2SCc2nc(-c3ccc(Cl)cc3)no2)cc1`, the activity change, negative = inhibition is 7.8% (inactive).

Consider `CN(C)c1cc2c(Nc3ccc4c(cnn4Cc4ccccc4)c3)ncnc2cn1`, for which the activity change, negative = inhibition was -17.2% (inactive).

Take `COc1cc(/C=C(/NC(=O)c2ccc(Cl)cc2Cl)C(=O)O)cc(OC)c1OC`: the activity change, negative = inhibition is -0.961% (inactive).

On to `COc1cc(NC(=O)c2cc([N+](=O)[O-])ccc2Br)ccc1NC(=O)c1ccco1`, for which the activity change, negative = inhibition was -16.5% (inactive).

Regarding `Cc1sc2ncn(CC(=O)NCCCC(=O)N(C)Cc3ccccc3)c(=O)c2c1C`, the activity change, negative = inhibition was 3.25% (inactive).

`CSc1nnc(-c2ccc(C(F)(F)F)cn2)o1`: the activity change, negative = inhibition is 7.33% (inactive).

As to `CC(=O)N1c2ccc(S(=O)(=O)NCCC(=O)N(C)C3CCCCC3)cc2CC1C` (configuration not stated), the activity change, negative = inhibition was 4.56% (inactive).

Turning to `CC1(C)NC(=O)N(CC(=O)N2CCN(S(=O)(=O)c3ccccc3F)CC2)C1=O`, the activity change, negative = inhibition is 1.38% (inactive).

With `Cc1occc1-c1nnc(SCC(=O)NC2CCCCC2)o1`, the activity change, negative = inhibition is -3.93% (inactive).

In the case of `CC(=O)/C(C)=N/O`, the activity change, negative = inhibition was 17.4% (inactive).

For `COc1ccc(CCNCc2c(-c3ccccc3)n(C)c3ccccc23)cc1`, the activity change, negative = inhibition was 5.27% (inactive).

Regarding `CN(c1ccccc1)S(=O)(=O)c1cc(C(=O)OCC(=O)N2CCN(C(=O)c3ccco3)CC2)ccc1Cl`, the activity change, negative = inhibition was -10.1% (inactive).

Consider `C1CC1Cc1noc(CN2CCN(CC3CC3)CC2)n1`, for which the activity change, negative = inhibition is 3.76% (inactive).

On to `CCOC(=O)c1ccccc1NS(=O)(=O)c1c(C)nc2sccn2c1=O`, for which the activity change, negative = inhibition was 3.11% (inactive).

For the molecule `CCN(Cc1ccccc1)C(=O)Cc1ccc(OC)c(S(=O)(=O)N2CCOCC2)c1`, the activity change, negative = inhibition was 0.0578% (inactive).

Consider `COC(=O)c1ccc(COC(=O)c2c(C)nn(Cc3ccccc3Cl)c2Cl)o1`, for which the activity change, negative = inhibition was -21.4% (inactive).

In the case of `CCn1nc(C(=O)NNC(=O)C2CSC3(C)CCC(=O)N23)c2ccccc2c1=O` (configuration not stated), the activity change, negative = inhibition was 6.6% (inactive).

`COC(=O)c1cc(=O)n(-c2c(Cl)cc(C(F)(F)F)cc2Cl)[nH]1`: the activity change, negative = inhibition was -90% (active).

Turning to `CC(C)Cc1nn2c(=O)cc(O)nc2s1`, the activity change, negative = inhibition was 2.07% (inactive).

For `COc1ccc(CNC(=O)c2nnn(CC(=O)Nc3cc(C)cc(C)c3)c2N)cc1`, the activity change, negative = inhibition is 5.35% (inactive).

As for `Cc1ccc(Nc2nc(N)nc(CN3CCN(Cc4ccccc4)CC3)n2)cc1Cl`, the activity change, negative = inhibition was 5.19% (inactive).

Regarding `CC(CCc1ccccc1)NCC(O)c1cccc([N+](=O)[O-])c1` (configuration not stated), the activity change, negative = inhibition was 9.45% (inactive).

For `CC(Oc1ccccc1)C(=O)NN1Cc2ccccc2C1=N` (configuration not stated), the activity change, negative = inhibition is 8.16% (inactive).

As to `O=C(COc1ccc(Cl)cc1)Nc1ccc2c(c1)OCO2`, the activity change, negative = inhibition was -1.65% (inactive).

For `CC1(C)CC(CCC(=O)Nc2ccccc2Cl)C(=O)O1` (configuration not stated), the activity change, negative = inhibition was 13.5% (inactive).

In the case of `O=C(NNC(=O)c1cc(-c2ccccc2Cl)nc2ccccc12)c1csc(N2CCOCC2)n1`, the activity change, negative = inhibition was 0.138% (inactive).

As to `Nc1ccc(Nc2cc(O)c3ncccc3c2)cc1`, the activity change, negative = inhibition is -16% (inactive).

Consider `Cc1ccc(CN2CCNC(=O)C2CC(=O)NCc2csc(C(C)C)n2)cc1` (configuration not stated), for which the activity change, negative = inhibition was 12.6% (inactive).

Regarding `COc1cccc(NC(=O)CC(c2ccc(OC(C)C)cc2)c2ccccc2OC)c1` (configuration not stated), the activity change, negative = inhibition was -14.4% (inactive).

On to `Cc1ccc2cc(C)c(N3CCN(c4ccc(F)cc4)CC3)nc2c1`, for which the activity change, negative = inhibition was 12.4% (inactive).

For the molecule `CC[C@]12c3[nH]c4ccc(Cl)cc4c3CCN1C(=O)[C@@H](CC(=O)NCCCOC)C[C@@H]2C(=O)N1CCN(C(=O)C2CC2)CC1`, the activity change, negative = inhibition is 11.4% (inactive).

Take `CC(=O)N1c2ccc(S(=O)(=O)N(C)CC(=O)N(C)Cc3ccccc3)cc2CC1C` (configuration not stated): the activity change, negative = inhibition was -99.1% (active).

With `CN(C(=O)C1CCN(c2ncnc3c2nc2n3CCCCC2)CC1)C1CCCCC1`, the activity change, negative = inhibition was 1.35% (inactive).

As to `NC(=O)C1(N2CCCCC2)CCN(C(=S)Nc2ccc(Cl)cc2)CC1`, the activity change, negative = inhibition is 25.4% (inactive).

Take `Cc1ccc(S(=O)(=O)N(C)c2ccc(OCC(=O)NC3=NCCS3)cc2)cc1`: the activity change, negative = inhibition was 26.8% (inactive).

`CC(C)(O)C#Cc1ccc(C(=O)N2CCC(C(N)=O)(N3CCCCC3)CC2)cc1`: the activity change, negative = inhibition was 2.47% (inactive).

With `CC1(C)O[C@@H]2[C@H](O1)[C@@H](CO)O[C@H]2n1c(N2CCCCC2)nc2c(N)ncnc21`, the activity change, negative = inhibition is -5.04% (inactive).

For `Cc1cc(C(=O)NC2CCCc3c2cnn3-c2cccc(C)c2C)c(C)o1` (configuration not stated), the activity change, negative = inhibition was -79.3% (active).

As for `Cc1cc(C)c(C#N)c(SCC(=O)Nc2ccccc2)n1`, the activity change, negative = inhibition is 1.53% (inactive).

As for `CCCN(c1ccc(C(C)C)cc1)S(=O)(=O)c1c(C)[nH]c(=O)[nH]c1=O`, the activity change, negative = inhibition is -12.7% (inactive).

Turning to `COc1cccc(CNC(=O)c2nnn(CC(=O)Nc3cc(Cl)ccc3C)c2N)c1`, the activity change, negative = inhibition is -74.4% (active).

For the molecule `Cc1ccc(Nc2nc(N3CCOCC3)nc(N3CCOCC3)n2)cc1Cl`, the activity change, negative = inhibition is -135% (active).

`Cc1ccccc1NC(=O)CSc1nc2ccc(Nc3nc(N4CCOCC4)nc(N4CCOCC4)n3)cc2s1`: the activity change, negative = inhibition was -6.48% (inactive).

Take `NC(=O)C1CCN(c2nc(-c3cccc(F)c3)cs2)CC1`: the activity change, negative = inhibition was -7.85% (inactive).

In the case of `COc1ccc(S(=O)(=O)n2cnc3ccccc32)c(C)c1`, the activity change, negative = inhibition was -81.3% (active).

Consider `CC(C)c1ccc(NC(=S)NC2CC3C=CC2C3)cc1` (configuration not stated), for which the activity change, negative = inhibition was -4.5% (inactive).

`CCC(C)NC(=O)C1CCC(=O)N1Cc1ccc(C)cc1` (configuration not stated): the activity change, negative = inhibition is 1.98% (inactive).

Turning to `COc1cc(C2NC(=O)NC(c3ccccc3)=C2C(C)=O)c(Br)cc1OCC(N)=O` (configuration not stated), the activity change, negative = inhibition is -8.27% (inactive).

`Cc1cccc(C(=O)NNC(=O)CSc2nnc(C(C)C)n2C)c1`: the activity change, negative = inhibition is 2.38% (inactive).

For `O=C(Nc1ccc(C(=O)NCc2ccccc2Cl)cc1)C1=CSCCO1`, the activity change, negative = inhibition is -135% (active).

With `O=C(Nc1ccc(-c2cscn2)cc1)C1CCCN(Cc2ccc(CO)o2)C1` (configuration not stated), the activity change, negative = inhibition was 14.3% (inactive).

On to `Oc1ccc(Cn2cc[nH]c2=S)cc1`, for which the activity change, negative = inhibition is 7.71% (inactive).

On to `CCc1ccccc1NC(=O)CN(C)C(=O)COc1ccc(C)nc1[N+](=O)[O-]`, for which the activity change, negative = inhibition is 4.86% (inactive).

`Cc1ccccc1CN1C[C@@H]2C[C@@H](c3cn(C)nc3-c3ccccc3)N3CCC[C@@]23C1=O`: the activity change, negative = inhibition was 2.86% (inactive).

Consider `Cc1sc2ncn(CC(=O)NCCCC(=O)N3CCN(c4ccccc4F)CC3)c(=O)c2c1C`, for which the activity change, negative = inhibition was 3.65% (inactive).

Consider `O=C(CCCN1C(=O)CCC1=O)Nc1ccc(Cl)c(C(F)(F)F)c1`, for which the activity change, negative = inhibition is 1.2% (inactive).
